# An excerpt weighted towards active compounds, which were near 3.5% of everything screened.
# Pf apPOL block: Pf-apPOL inhibitors, biochemical, fluorescence; inhibition, % at 10 µM; Plasmodium falciparum apicoplast DNA polymerase (apPOL); 210,000 tested, 0.25% active; Recombinant Pf-apPOL, molecular beacon fluorescence, 1.5 h
# mHTT-CaM PPI inh: mutant huntingtin-calmodulin interaction inhibitors – biochemical, AlphaScreen, primary screen; inhibition, % at 15 µM; AlphaScreen His-mHTT/GST-CaM binding, luminescence; P42858; 190,000 tested, 3.6% active
# Hits are given with their value; – = inactive; · = not tested or not shown; ! = not confirmed by another sample. No stated cut-off is given here; in the data, active means inhibition above about 50%; inactive means the rest.
SMILES,Pf apPOL block,mHTT-CaM PPI inh
C=CCNC(=O)C1CCN(c2cccc(C)c2)C1=O (stereo not given),–,–
CC(=O)Nc1c(C(=O)c2ccc(F)cc2)oc2ccc(Cl)cc12,–,–
NS(=O)(=O)c1ccc2c(c1)C1C=CCC1C(c1cccc3ccccc13)N2 (stereo not given),·,94.4
CCOC(=O)C1CCN(c2nc(-c3cccc(C)c3)nnc2C)CC1,–,58
Cn1c(=O)n(Cc2ccc(Cl)c(Cl)c2)c2ccccc21,–,78
COc1ccc(Br)cc1C=C1Oc2c(ccc(O)c2CN2CCCC2)C1=O,–,–
Cc1cc(C(=O)Nc2nc(-c3ccccn3)cs2)on1,–,100
Cc1ccc(C2=C/C(=C\c3ccccc3C)C(=O)O2)cc1,–,–
Cc1ccc(NC(=O)/C(C#N)=C/c2cc(C)n(-c3cccnc3)c2C)cc1C,–,52
CS(=O)(=O)c1cccc(C(=O)Nc2nnc(-c3ccno3)o2)c1,–,95
CCN1CCN(C(=O)c2cnc(-c3ccccc3)nc2N2CCSCC2)CC1,–,–
CC(C)=NOC(=O)CCS(=O)(=O)c1nc(-c2ccc3c(c2)OCO3)cc(C(F)(F)F)n1,–,–
CC(C)CCCC(C)C1CCC2C3CC=C4CC(OC(=O)C=Cc5ccc(N(C)C)cc5)CCC4(C)C3CCC12C (stereo not given),–,–
O=C(Nc1cccc2cccnc12)C(=O)Nc1cccc2cccnc12,–,–
CCc1cc2c(=O)c(-c3ccc4c(c3)OCCO4)coc2cc1OCC(=O)O,–,–
COc1ccc2c(c1)N1CCN(c3ccc(C)cc3)CC1C(C(=O)NC1CC1)C2 (stereo not given),–,65.4
O=C(NCc1ccccn1)C1CC(=O)N(CCc2c[nH]c3ccc(Cl)cc23)C1 (stereo not given),–,92.5
CC(NC(=O)C(=O)NCC1CCN(S(=O)(=O)C2CC2)CC1)c1ccccc1 (stereo not given),–,–
O=C(Nc1cccc2cccnc12)c1ccc(Cl)cc1Cl,–,–
CCN(CC)c1ccc(NC(=O)c2cnccn2)cc1,–,59.6
COc1cccc(CC(=O)N2CCC3(CC2)NC(=O)N(Cc2ccc(C)cc2)C3=O)c1,–,–
Clc1ccc(Cl)c(N/N=C/c2ccccn2)c1,·,–
CC1=C(C(=O)Nc2ccc(Cl)cc2)C(c2ccccc2F)n2nnnc2N1 (stereo not given),–,–
CC(CNC(=O)c1cnn2c3c(cnc12)CCCCCC3)c1ccccc1 (stereo not given),–,–
COc1cccc2c1c(NC(=O)c1snnc1C)nn2C,–,·
SMILES,Pf apPOL block,mHTT-CaM PPI inh
COc1ccc(C(=O)Nc2nnc(-c3ccccc3)o2)cc1OC,–,–
Cc1cccc(CNC(=O)c2cnn3c4c(cnc23)CCCCCC4)c1,–,–
Cc1cc(C)c(NC(=O)OCc2cccc3cccnc23)c(C)c1,–,100.3
O=C(NC(=C(Cl)Cl)S(=O)(=O)c1ccccc1)c1ccc(Cl)cc1Cl,–,–
O=C(/C=C/c1ccc2c(c1)OCO2)Nc1c2c(nn1-c1ccc(Cl)cc1)CSC2,–,–
CCc1nc(-n2cccc2)sc1C(=O)Nc1ccc(F)cc1,–,–
Cn1ccnc1SCc1cc(=O)c(OC(=O)CC2CCCCC2)co1,–,–
CC(C)(C)CC(=O)NC1CCN(c2ccc(F)cc2)C1=O (stereo not given),–,–
Cc1onc(-c2ccccc2Cl)c1C(=O)Nc1nnc(-c2cccs2)o1,–,82
Cn1c(=O)c2c(n(C)c1=O)n(Cc1ccccc1)c(=O)n2C,–,–
Cc1cccc(-n2ccnc(NC(=O)c3ccc(F)cc3)c2=O)c1,–,–
COc1ccc(OC)c(CNC(=O)CN2N=C(c3ccc(Cl)cc3)CCC2=O)c1,–,–
O=C1Nc2ccc(Br)cc2C(c2ccccc2Cl)C1N1CCCCC1 (stereo not given),–,80.0
Cn1nc(COCc2ccc(Cl)cc2)c2c1CCN(C(=O)Nc1ccccc1)C2,–,–
O=C(CCN1CCCC1)Nc1cccc(Br)c1,–,–
O=C(Cc1cccc(F)c1)Nc1nnc(C2CC(=O)N(c3ccc(F)cc3)C2)o1 (stereo not given),–,74
COc1ccc(NC(=O)CSc2ccc(Cl)cc2)c(OC)c1,–,–
COC(=O)c1ccc(Cl)cc1NC(=O)N1CC2CCCN2c2ccccc21 (stereo not given),–,–
CC1C(c2ccc3ccccc3n2)=CNc2ccccc21 (stereo not given),–,91
N#Cc1nccnc1Sc1ccc(Cl)cc1,–,·
COc1ccc(NC(=O)N2CCC3(CC2)Nc2cc(F)ccc2-n2cccc23)c(OC)c1,–,61
O=C(CN1CCc2ccccc2C1C(=O)N1CCCCC1)NCc1ccc(F)cc1Cl (stereo not given),–,–
O=C1NN(c2cccc(Br)c2)C(=O)/C1=C/c1ccc(O)cc1,–,–
O=C(c1ccccc1)N1CCc2c(nc3cc(-c4ccccc4)[nH]n3c2=O)C1,51.1,–
CCOc1ccc(NC(=O)/C(C#N)=C/c2cc(C)n(-c3cccnc3)c2C)cc1,–,–
SMILES,Pf apPOL block,mHTT-CaM PPI inh
COc1cccc(C2Sc3ccccc3NC3=C2C(=O)c2ccccc23)c1OC (stereo not given),–,58.0
O=C(c1ccc(-c2cccnc2)nc1)N1CCN(c2cccc(Cl)c2)CC1,–,76
O=S(=O)(c1ccc(-c2csc(=Nc3ccccc3)n2CCO)cc1)N1CCCCC1,–,–
O=c1[nH]c2ccc(Cl)cc2c(-c2ccccc2)c1CN1CCCCC1,–,100.3
O=C(Cc1ccc(F)cc1)N1CCCC1c1cccc(F)c1 (stereo not given),–,–
COc1cc(C(=O)Nc2nc(-c3ccccn3)cs2)cc(OC)c1OC,–,100
O=C(CSc1nnc2n1CCCN2)c1cccs1,–,·
O=C(Nc1ccc(Cl)cc1[N+](=O)[O-])c1cccs1,–,–
Cc1cccc(NC(=O)N2CC3CCCN3c3ccccc32)c1 (stereo not given),–,74.1
CN1CCN(CCCNC(=O)c2cc3cn(C4CCCC4)cc3s2)CC1,–,–
Cc1cccc(CN2CCc3nc(N4CCN(c5ncccn5)CC4)ncc3C2)c1,–,100
Cc1ccc(NC(=O)CC2Nc3cc(C)c(C)cc3NC2=O)c(Br)c1 (stereo not given),–,64.4!
COc1ccc(S(=O)(=O)N(CC(=O)Nc2ccc(OC)cc2OC)c2ccc(C)cc2)cc1,–,–
O=C(NCc1ccccn1)C(=O)Nc1cccc(C(F)(F)F)c1,–,–
O=C(CSc1nc2ccsc2c(=O)n1-c1cccc(Cl)c1Cl)NCC1CCCO1 (stereo not given),–,–
COc1ccc(Cl)cc1C(=O)NCC1CCN(Cc2cccs2)CC1,–,–
O=C(c1ccc(F)cc1)N1CCCC1c1ccc(F)cc1 (stereo not given),–,–
COc1ccc(Br)cc1/C=C1/C(=O)N(c2ccccc2)N=C1C,–,–

# High-throughput results from PubChem.
